The campaign covered roughly 340,000 compounds. About 3,300 (0.97%) were called active. This is one part of a sample in which actives are shown more often than they occur. A number with no mark means an inactive call.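 The calls were made as follows: active = maximum activity change below -70%; inconclusive = maximum activity change from -70% to -50%; inactive = maximum activity change above -50%.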
These molecules were tested on Potassium voltage-gated channel subfamily H member 2, brain isoform KCNH2 3.1 (human) (assay: qHTS for Inhibitors of KCHN2 3.1: Mutant qHTS). Settings: U2OS KCNH2 3.1, thallium flux FluxOr; hits give low values.
Procedure, shortened: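 U2OS cells transduced with KCNH2 3.1 mutant virus (1.77 x 10^8 /mL, 4 h), plated overnight at 37 C, loaded 45 min with FluxOr dye plus Red40 quencher. Thallium flux rate constant from kinetic reads after stimulation buffer, normalised to controls.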
% is scaled to controls: 0 for no effect and ±100 for the full control effect.

Row | Structure (SMILES) | activity change
1 | C[C@@H]1CN([C@H](C)CO)C(=O)c2cc(-c3ccc(F)cc3)cnc2O[C@H]1CN(C)C(=O)c1ccc(F)cc1 | -4.52%
2 | O=C1NC(Cc2ccccc2)c2nc3ccc(Br)cc3c(=O)n2-c2cc3ccccc3cc21 (stereo not drawn) | -16.2%
3 | CCOC(=O)CC1C(=O)NCCN1C(=O)COc1ccc(Br)cc1C (stereo not drawn) | 3.78%
4 | COc1ccc([C@H]2CC(=O)C=C(c3ccc(CO)cc3)C2)cc1 | 22.6%
5 | O=C1c2ccccc2C(=O)c2c1cccc2N1CCN(Cc2ccccc2)CC1 | -89.4% (active)
6 | O=C(O)c1ccccc1Cc1ccc(F)c2ccccc12 | 1.01%
7 | CC(=O)Nc1ccc(SCC(=O)NC(=O)c2ccc(Cl)cc2)cc1 | -9.69%
8 | Cc1ccc2nc(-c3ccc(NC(=O)c4cccnc4)cc3)oc2c1 | -11.7%
9 | CC(Oc1ccc(Cl)cc1)C(=O)OCC(=O)Nc1ncc(Cl)cc1Cl (stereo not drawn) | -101% (active)
10 | COc1cc(C2C(C(=O)Nc3ccccc3OC)=C(C)Nc3ncnn32)ccc1O (stereo not drawn) | -70.3% (active)
11 | Cc1ccc([C@H]2C[C@H](O)[C@@H](n3cc(COC(=O)c4ccccc4)nn3)CN2C(=O)C2CCCCC2)cc1 | -7.68%
12 | O=C(c1ccc(N2CCOCC2)c([N+](=O)[O-])c1)N1CCN(c2ccccc2F)CC1 | 1.08%
13 | CC1=C(C(=O)N(C)C)CC(CC(=O)NCCN2CCOCC2)C(=O)N1Cc1ccccc1 (stereo not drawn) | -16.9%
14 | COc1cc(C(=O)N2CCOC23CCN(Cc2ccccc2)CC3)cc(OC)c1OC | -5.15%
15 | O=S1(=O)CCN(C2CCCCCCCCCCC2)CC1 | -0.635%
16 | CCCNC(=O)C1CC(=O)N(c2ccc(OCc3ccccc3)cc2)C1 (stereo not drawn) | -2.11%
17 | N#CCCN(C(=S)Nc1ccc(Cl)c(Cl)c1)C1CCCCC1 | -7.86%
18 | Cc1ccccc1NC(=O)Cc1nc(COC(=O)C(C)(C)Oc2ccc(Cl)cc2)cs1 | 0.0076%
19 | Cc1ccc(S(=O)(=O)NN=C2CC(C)(C)CC(=O)C2(C)C)cc1 | -9.11%
20 | C[C@H]1CN([C@@H](C)CO)S(=O)(=O)c2ccc(Br)cc2O[C@H]1CN(C)C(=O)c1cnccn1 | 10.6%
21 | O=C1OCCC1=COCCCCOC=C1CCOC1=O | 5.66%

Row | Structure (SMILES) | activity change
22 | CC(=O)Nc1ccc(C=Cc2ccc([N+](=O)[O-])cc2)cc1 | -16.2%
23 | CCc1cc(-c2nnn(CCC3COCCO3)c2CC)ccc1-c1cn(Cc2ccc3ccccc3c2)nn1 (stereo not drawn) | 0.058%
24 | O=C1CCC(=O)N1CCC(=O)N(C(=O)NC1CCCCC1)C1CCCCC1 | -16.1%
25 | Cc1ccc(-c2ccc(CN3C(C)C(=O)N(Cc4cn(CCC5OCCCO5)nn4)CCS3(=O)=O)cc2)cc1 (stereo not drawn) | -4.85%
26 | COc1ccc(NC(=O)C2=CC(c3ccc(OC)c(OC)c3)=NS(=O)(=O)N2C)cc1 | -5.31%
27 | O=C(COC(=O)c1cncc(Br)c1)Nc1ccc(S(=O)(=O)N2CCOCC2)cc1 | -6.79%
28 | CCCCCCNC(=O)O[C@]12C[C@@H](C(=O)OC)[C@@H](C(=O)OC)C[C@@]1(O)CN(S(=O)(=O)c1ccc(C)cc1)C2 | -9.12%
29 | Cc1c(CN2CCC(n3nccc3NC(=O)CCc3ccccc3)CC2)cnn1C | 6.8%
30 | CC1CN(C(=S)Nc2cccc(F)c2)CC(C)O1 (stereo not drawn) | 6.1%
31 | CCCCCC(O)(CCN1CCCCC1)c1ccccc1 (stereo not drawn) | -102% (active)
32 | CN(C)C1=NC[C@H](Cc2ccccc2)N1CCc1ccc(F)cc1 | -104% (active)
33 | CC(C)[C@H](NC(=O)c1ccccc1F)C(=O)Nc1cccc(S(=O)(=O)N2CCOCC2)c1 | 9.74%
34 | COc1ccc2[nH]c(C)c(CCN(Cc3cccs3)C(=S)Nc3ccccc3OC)c2c1 | -8.67%
35 | Cc1ccc(C(=O)N2CCCc3ccccc32)c(Cl)c1 | 1.37%
36 | CC1(C(=O)OCC(=O)Nc2ncc(Cl)cc2Cl)CC1(Cl)Cl (stereo not drawn) | 0.747%
37 | CCn1c(-c2cccnc2Cl)nc2cc(C)c(C)cc21 | 1.97%
38 | C[C@@H]1CCCCO[C@H](CN(C)Cc2ccccc2)[C@@H](C)CN([C@H](C)CO)C(=O)c2cc(NS(=O)(=O)c3ccc(Cl)cc3)ccc2O1 | -12%
39 | C[C@H](CO)N1C[C@H](C)[C@@H](CN(C)C(=O)c2cccc(F)c2)Oc2cc(-c3cncnc3)ccc2S1(=O)=O | -2.89%
40 | OCCC1CN(Cc2ccc(Oc3ncccn3)cc2)CCN1CCc1ccccc1 (stereo not drawn) | -3.13%
41 | COc1cc(C2C(C#N)=C(N)Oc3n[nH]c(-c4ccccn4)c32)cc(OC)c1OC (stereo not drawn) | -3.63%
42 | COc1ccc(-n2cc(CNC3CCOCC3)c(-c3cccc(F)c3)n2)cc1 | -75% (active)

Row | Structure (SMILES) | activity change
43 | CCOc1ccc(CN2CCN(CCCc3ccccc3)C(CCO)C2)cc1 (stereo not drawn) | -77.7% (active)
44 | O=C(COc1ccc(S(=O)(=O)N2CCCC2)cc1[N+](=O)[O-])N1CCCCC1 | -5.01%
45 | O=C(Nc1ccnn1C1CCN(Cc2cccc(OCCO)c2)CC1)C1CCCC1 | 5.49%
46 | CC1(C)Cc2cccc(OCC(N)=O)c2O1 | -6.48%
47 | O=C(N/N=C/c1ccc2c(c1)OCO2)C(=O)N1CCCC1 | -5.78%
48 | Cc1ccc(C(=O)N/C(=C\c2ccc(F)cc2)C(=O)NCCN2CCOCC2)cc1 | -89.5% (active)
49 | O=C(OCc1ccccc1)N1CCC2CC1c1ccc(-c3ccc4c(c3)OCO4)cc12 (stereo not drawn) | 6.28%
50 | CCCCCCN1C[C@H](O)[C@@H](n2cc(C3CC3)nn2)C[C@@H]1c1ccc(Cl)cc1 | -39.7%
51 | COc1ccc(S(=O)(=O)N2CCCCC2)cc1C(=O)NC1CCS(=O)(=O)C1 (stereo not drawn) | 26.3%
52 | C[C@@H]1CN([C@H](C)CO)C(=O)CCCn2nncc2CO[C@@H]1CN(C)C(=O)OCc1ccccc1 | 1.9%
53 | COc1ccc(C(=O)Nc2sc(C)c(C)c2CN2CCOCC2)cc1 | 0.971%
54 | C[C@H]1CN([C@@H](C)CO)C(=O)CCCn2cc(nn2)CO[C@@H]1CN(C)S(=O)(=O)c1cccc(C#N)c1 | -14.5%
55 | Cc1cc2oc(=O)cc(CN(C)Cc3ccc(OC(F)F)cc3)c2cc1Cl | -76% (active)
56 | Cc1nc(N2CCN(c3ccccn3)CC2)c2c(C)c(C(=O)Nc3ccc(F)cc3)sc2n1 | -101% (active)
57 | C[C@@H]1CN([C@H](C)CO)S(=O)(=O)c2ccc(C#CC3CCCCC3)cc2O[C@H]1CN(C)C(=O)Cc1ccncc1 | -2.79%
58 | O=C(CN1CCCCC1)Nc1ccccc1C(=O)NC1CC1 | -2.8%
59 | Cc1cccn2c(CNCC(C)Oc3cccnc3)c(C(=O)N3CCOCC3)nc12 (stereo not drawn) | 1.22%
60 | COc1cccc(NC(=O)CN(C)C(=O)c2cc(Cl)nc3ccccc23)c1 | 14.5%
61 | Cc1ccc(-n2c(SCC(=O)Nc3ccc4c(c3)OCO4)nnc2-c2ccoc2C)cc1 | -79.7% (active)
62 | Cc1ccc(/C=C/C(=O)Nc2cc(S(=O)(=O)N3CCCCCC3)ccc2OCC(F)(F)F)o1 | -83.4% (active)
63 | Cc1ccccc1S(=O)(=O)N1[C@@H](c2cccc(Cl)c2)C(C(=O)O)=CC[C@H]1c1ccc(Cl)cc1 | 10%

Row | Structure (SMILES) | activity change
64 | COc1ccc(C(C)(C)C)cc1NC(=O)CN(C)C1=NS(=O)(=O)c2ccccc21 | -5.7%
65 | c1ccc(Cn2nnc3c(NCC4CC4)ncnc32)cc1 | -1.53%
66 | CC(=O)Nc1c(-c2ccc(C)cc2)nc2ccc(Cl)cn12 | 2.86%
67 | COc1cccc(CNC(=O)CCC2CCCN(Cc3ccc(OC(F)F)cc3)C2)c1 (stereo not drawn) | -93.7% (active)
68 | Cc1ccc(S(=O)(=O)N2C[C@H]3n4c(=O)ccc(=O)n4C[C@H](OC(=O)NC4CCCC4)[C@@]3(O)C2)cc1 | -5.45%
69 | CCc1ccc(S(=O)(=O)Nc2cc3c(cc2N2CCCCC2)n(C)c(=O)c(=O)n3C)cc1 | -8.37%
70 | OC(COc1ccccc1)CN1CCN(c2cccc(Cl)c2)CC1 (stereo not drawn) | -33.9%
71 | CCN(CC(=O)Nc1ccc(NC(C)=O)cc1)C(=O)C1CC(=O)N(c2ccc3c(c2)OCCO3)C1 (stereo not drawn) | 0.735%
72 | Cc1nn(-c2ncccn2)c2c1C(=O)CC(C)(C)C2Br (stereo not drawn) | -151% (active)
73 | c1ccc2c(c1)nnn2-c1ccncc1 | 1.83%
74 | O=[N+]([O-])c1cccc(S(=O)(=O)N2CCCCCC2)c1 | -16.9%
75 | Nc1cccc(OCCCCCOc2cccc(N)c2)c1 | -1.75%
76 | COCCNC(=O)c1ccc(N2CCC3(CC2)OCCO3)c([N+](=O)[O-])c1 | 1.85%
77 | Cc1ccc([C@@H]2CC=C(C(=O)O)[C@H](c3cccc(Cl)c3)N2S(=O)(=O)c2ccc(C)cc2)cc1 | -83.7% (active)
78 | Cn1c(SCC(=O)Nc2cccc(NC(=O)c3cccs3)c2)nnc1-c1ccncc1 | -4.66%
79 | C=CCOc1ccccc1CNn1c(C)n[nH]c1=S | 3.24%
80 | CC1=C(C(=O)N(C)C)CC(CC(=O)NCCc2ccccn2)C(=O)N1CCC1=CCCCC1 (stereo not drawn) | 6.34%
81 | CC(C)(C)C(=O)CN1C2=NCCN2c2ccccc21 | 7.56%
82 | CCN(C(=O)COC(=O)Cc1c(F)cccc1Cl)c1c(N)n(Cc2ccccc2)c(=O)[nH]c1=O | -102% (active)
83 | COc1ccc(NC(=O)CN2C(=O)NC(C)(c3ccccc3)C2=O)cn1 (stereo not drawn) | -3.34%

Source: PubChem BioAssay AID720553 (National Center for Advancing Translational Sciences (NCATS), 2013)
